Sampled rows, rich in hits. Any-hit rate of the full collection: about 3.1%.
proKLK7 act: proKLK7 zymogen activators, primary screen, biochemical, fluorescence intensity | activation, % at 7 µM | purified proKLK7, EDANS-DABCYL substrate fluorescence; 100% is mature enzyme control, 0% vehicle | 370,000 compounds, 0.9% hits;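 active = activation above the mean of all tested compounds plus 3 SD, computed per campaign excluding outliers beyond control limits, cut at about 13% in these data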
Neddyl block: inhibitors of cullin neddylation, primary screen, biochemical, TR-FRET, uHTS, NAE and Ubc12; NEDD8-conjugating enzyme Ubc12 (Homo sapiens) + NEDD8-activating enzyme E1 regulatory …; calls only at 25 µM; 360,000 compounds, 0.58% hits; AID 651699, 2012; in the data active = inhibition above about 36%
MBD2 DNA inh: inhibitors of MBD2 binding to methylated DNA, primary screen, biochemical, TR-FRET, DNA-binding domain, human; MBD2 binding to methylated oligonucleotide; inhibition, % at 4.4 µM; 370,000 compounds, 0.31% hits; AID 686964, 2013; in the data active = inhibition above about 13%
UHRF1 MBD2 ctr: UHRF1 methylated DNA binding inhibitors, primary screen, counter-screen for MBD2 inhibitor project, biochemical, TR-FRET, human UHRF1, single concentration; E3 ubiquitin-protein ligase UHRF1 (Homo sapiens), Q96T88; UHRF1 binding to methylated oligo; inhibition, % at 4.4 µM; 370,000 compounds, 0.75% hits; in the data active = inhibition above about 21%;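 also: UHRF1 SRA domain binding a hemimethylated CpG hairpin DNA probe; 0% = median of test compound wells and 100% = reference inhibitor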
Rin1-Abl PPI inh: inhibitors of Rin1-Abl protein binding, primary screen, biochemical, TR-FRET. Tyrosine-protein kinase ABL1 (Homo sapiens) + Ras and Rab interactor 1 (Homo sapiens), …. inhibition, % at 7.35 µM. 360,000 compounds, 0.4% hits. AID 588664, 2011; in the data active = inhibition above about 5%, passing the limit was not always enough
LEDGF integ inh: blockers of LEDGF/p75-dependent integrase strand transfer – biochemical, TR-FRET, high throughput, primary screen; AID 743269, 2014; inhibition, % at 3.7 µM; HIV-1 integrase (with human LEDGF/p75); TR-FRET IN-LEDGF/p75 DNA integration, Eu/Cy5; 370,000 compounds, 0.64% hits;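 active = inhibition above the screen-wide mean plus 3 SD, cut at about 13% in these data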;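 also: signal is the Cy5 over europium emission ratio at 671 and 618 nm; 0% = plate median of compound wells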
KLK7 act conf: proKLK7 zymogen activators, confirmation, biochemical, fluorescence intensity, triplicate | purified proKLK7, EDANS-DABCYL substrate fluorescence; scaled: vehicle 0, mature enzyme 100 | AID 686949, 2013 | shares compounds with proKLK7 act | 3,200 compounds, 68% hits | activation, % at 7 µM;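 active = activation, as change over the incubation, above the mean of all tested compounds plus 3 SD, cut at about 13% in these data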
EDANS-DABCYL int: EDANS-DABCYL substrate optical interference, artefact control for kallikrein-7 zymogen activator project, biochemical, fluorescence intensity, high throughput; shares compounds with proKLK7 act; no enzyme, 4 h; solvent 0%, active enzyme control 100%; activation, % at 7 µM; 3,200 compounds, 80% hits; AID 686952, 2013;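 active = activation above the all-compound mean plus 3 SD, ignoring values outside control-based bounds, cut at about 4.8% in these data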;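 also: value is the 4 h activation minus the activation read at time zero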
EDANS interf: optically interferes with EDANS-DABCYL fluorescence, kallikrein-7 activator counter-screen. EC50, µM. shares compounds with proKLK7 act. EDANS-DABCYL peptide fluorescence interference, no enzyme. 250 compounds, 20% hits;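 active = compounds that raise the fluorescence signal in this interference counterscreen, with EC50 at or below 10 µM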;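 also: intact quenched peptide substrate alone read at 355 nm excitation and 520 nm emission; signal is fluorescence gain from T0 to T4 after four hours at room temperature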
Starred values were filed as active, the others as inactive; i = inactive; x = not tested or not shown; + = active, no number.

SMILES	proKLK7 act	Neddyl block	MBD2 DNA inh	UHRF1 MBD2 ctr	Rin1-Abl PPI inh	LEDGF integ inh	KLK7 act conf	EDANS-DABCYL int	others
N#Cc1cc2cc3c(cc2nc1N1CCOCC1)OCO3	18.0*	x	2.1	-0.8	-2.0	-0.7	114.3*	122.9*
C[C@@H]1CN([C@@H](C)CO)C(=O)CCCn2cc(nn2)CO[C@H]1CN(C)C(=O)Nc1ccc(-c2cccs2)cc1	2.2	x	1.8	2.2	x	-2.7	x	x
CCc1nc2c(OCCC3CCCCC3)cccn2c1N(C)C(=O)c1cccs1	0.0	i	-2.0	0.9	-2.3	0.8	x	x
O=C1c2ccccc2NC(c2cccc(F)c2)N1Cc1ccco1 (configuration not stated)	22.2*	x	-1.0	0.6	1.2	1.9	-3.4	-8.2
N#Cc1c(NC(=O)c2cccc(S(=O)(=O)Nc3ccc(C(=O)O)cc3)c2)sc2c1CCCC2	0.4	i	-2.1	0.5	-1.8	0.9	x	x
CCOCCCn1c(=NC(=O)c2cccs2)c(C#N)cc2c(=O)n3ccccc3nc21	53.1*	x	-5.7	-5.6	-5.5	3.7	-432.5	-326.4
CNc1cnc(-c2ccsc2)cn1	14.7*	x	-4.6	-3.8	-0.7	-1.8	12.2	11.6*
CN(Cc1ccco1)c1ncnc2ccc(-c3ccccc3Cl)cc12	-1.0	i	-3.9	0.5	5.0	-2.0	x	x
CCc1cc(=O)oc2c(CN3CCCC3)c(O)c(Cl)cc12	83.2*	x	-2.1	-5.7	-4.3	0.6	67.8*	71.3*
COc1cc2c(cc1OC)/C(=C/C(=O)N1CCOCC1)NC(C)(C)C2	60.0*	x	-1.1	1.2	x	-2.5	9.7	13.1*
CC(=O)c1ccc(N2CCN(S(=O)(=O)c3cc4c(cc3C)NC(=O)CO4)CC2)cc1	20.3*	i	3.9	1.4	-0.6	-7.7	11.5	8.1*
CCOc1ccc(S(=O)(=O)N2CCCCC2)c(C)c1C	-0.2	i	7.1	1.1	1.6	-1.7	x	x
CCOC(=O)C1=C(CSc2nc(-c3ccccc3)ccc2C#N)OC(N)=C(C#N)C1c1ccccc1 (configuration not stated)	469.9*	i	2.0	-3.2	3.1	-0.9	585.2*	565.9*
CN(C(=O)c1ccc(NC(=O)Cc2cccc(NC(=O)C3CCCN(C(=O)C4CCC4)C3)c2)cc1)C1CCCC1 (configuration not stated)	0.4	i	5.5	-0.8	-0.7	-0.9	x	x
CC(=O)c1ccc(NC(=O)c2ccc3nc(C)sc3c2)cc1	1.0	i	3.9	1.8	0.1	0.9	x	x
Cc1ccc(S(=O)(=O)N2CCCCC2)cc1C(=O)NC1CCCCC1	0.2	i	-5.0	-0.2	-1.9	1.2	x	x
Nc1nc2ncccc2cc1C(=O)NC1CC1	24.6*	x	0.2	3.0	x	5.4	28.1*	26.9*
CCCc1cc(=O)oc2cc(C)cc(OCC(=O)NCCN3CCOCC3)c12	11.1	x	8.5	1.9	-0.1	-1.5	x	x
CCOCCC(=O)Nc1ccc2c(c1)c(=O)n(C)n2-c1ccccc1F	20.7*	x	-2.5	1.3	-0.8	-2.7	21.0*	21.7*
CCC(NC(=O)CCc1c(C)c2cc3c(C)c(C)oc3cc2oc1=O)C(=O)N[C@@H](Cc1ccccc1)C(=O)O (some centres not stated)	14.0*	x	7.0	2.1	-0.7	-0.9	13.3*	8.7*	EDANS interf=>69.5
COc1ccccc1-c1c(C)oc2c(CN3CCCC(C)C3)c(O)ccc2c1=O (configuration not stated)	44.6*	x	-1.9	-0.8	-1.2	0.5	71.5*	68.9*
O=C(NCCCO)c1cc2c(cn1)[nH]c1ccccc12	14.4*	x	2.2	-0.6	0.9	-0.2	5.4	7.6*
CCCCc1cc(=O)oc2c3c(cc(OCC(=O)N4CCC[C@H]4C(=O)O)c12)OC(C)(C)CC3	52.6*	x	-0.1	2.3	-3.7	-1.3	57.0*	62.4*
CCN1CCN(CCCNC(=O)c2ccc3c(c2)N(Cc2ccccc2)CCS3)CC1	35.4*	i	-8.1	-3.1	-2.5	1.0	-25.6	-28.4
CCc1ccc(S(=O)(=O)/N=C2\C=C(Nc3ccc(O)cc3)C(=O)c3ccccc32)cc1	x	i	x	x	-2.1	x	x	x
SMILES	proKLK7 act	Neddyl block	MBD2 DNA inh	UHRF1 MBD2 ctr	Rin1-Abl PPI inh	LEDGF integ inh	KLK7 act conf	EDANS-DABCYL int	others
Cc1ccccc1NC(=O)NNC(=O)c1ccc2ccccc2c1	0.2	i	0.5	-1.2	-4.4	0.6	x	x
COc1ccc(OC)c(/C=C/C(=O)N(C)CC(=O)Nc2ccc(N3CCOCC3)cc2)c1	20.8*	+	-6.1	-0.6	-0.1	0.2	19.2*	14.8*	EDANS interf=>69.5
CC[C@]12c3[nH]c4cc(-c5ccco5)ccc4c3CCN1C(=O)[C@@H](CC(=O)NCCN1CCOCC1)C[C@@H]2C(=O)N1CCN(C(=O)C2CC2)CC1	110.5*	x	-7.3	1.5	-1.3	5.0	75.5*	83.3*
COc1ccccc1N1C(=N)S/C(=C\c2ccc(-c3ccccc3C(=O)O)o2)C1=O	0.0	i	-1.9	1.9	0.2	0.0	x	x
O=C(O)c1ccc(CNCc2cccc(OCc3ccc(F)cc3)c2)cc1	-0.2	i	0.3	1.5	1.2	-3.9	x	x
Cc1[nH]n(-c2ccccc2)c(=O)c1C=Nc1cccc(F)c1	0.3	i	-1.3	-4.8	-0.4	-4.4	x	x
COc1ccc(-c2nc3ccccc3c(=O)[nH]2)cc1	-0.8	i	0.7	-1.2	1.9	-6.7	x	x
CN1CCN(C(=O)c2cnn3c(C(F)(F)F)cc(-c4cccs4)nc23)CC1	18.6*	x	-0.3	-0.3	-3.9	0.2	28.7*	25.1*

Source: PubChem BioAssay (several laboratories)
